Consider 56 compounds from PubChem BioAssay AID1851 (National Center for Advancing Translational Sciences (NCATS), 2009).

As a reminder, the AC50 is the concentration at which the activity in the assay is half-maximal.

Screen size: about 16,000 compounds; about 5,100 (32%) were called active. Not shown: some 25% with an inconclusive outcome. Calls follow the shape of the dose curve; as a rule, active = well fitted curve in the direction sought with a large enough effect; inconclusive = small, poorly fitted or top-dose-only effect, or effect the other way; inactive = no such curve, though single readings can be large or run the other way. This is one part of the list.
% is scaled to controls: 0 for no effect and ±100 for the full control effect.

In the test the target is Cytochrome P450 3A4 (Homo sapiens) (UniProt P08684). The experiment in a line: Cytochrome panel assay with activity outcomes. The note with it: recombinant CYP, pro-luciferin dealkylation, luminescence, p450-cyp3a4; series mostly up to 57.1 µM.
Sequence of Cytochrome P450 3A4 (Homo sapiens) (P08684 whole entry, looked up): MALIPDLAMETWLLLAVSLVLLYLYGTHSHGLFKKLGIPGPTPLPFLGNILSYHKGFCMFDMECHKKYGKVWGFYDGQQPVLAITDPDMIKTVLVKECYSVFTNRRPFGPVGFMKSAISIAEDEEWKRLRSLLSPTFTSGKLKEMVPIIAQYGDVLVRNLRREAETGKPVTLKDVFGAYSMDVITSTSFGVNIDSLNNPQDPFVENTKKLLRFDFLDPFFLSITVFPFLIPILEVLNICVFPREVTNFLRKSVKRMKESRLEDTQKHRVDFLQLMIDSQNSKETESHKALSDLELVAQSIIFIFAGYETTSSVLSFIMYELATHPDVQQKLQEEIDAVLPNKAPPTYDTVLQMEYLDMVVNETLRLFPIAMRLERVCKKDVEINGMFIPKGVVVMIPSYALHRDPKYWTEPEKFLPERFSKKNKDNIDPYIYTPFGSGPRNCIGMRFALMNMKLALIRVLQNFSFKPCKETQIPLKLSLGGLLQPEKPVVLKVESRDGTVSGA
Consider `Cc1c(C(c2cccc([N+](=O)[O-])c2O)c2c(C)n(C)n(-c3ccccc3)c2=O)c(=O)n(-c2ccccc2)n1C`, for which the AC50 entry was “inactive”.
As to `O=C(O)/C=C\c1c2ccc(=O)c(O)c-2oc2c(O)c(O)ccc12`, the activity, negative = inhibition is -22.7% [at 11.4 µM] (inactive).
Take `O=C(c1ccccc1)N(Cc1ccco1)C1CCS(=O)(=O)C1` (stereo unspecified): the AC50 result is “inactive”.
With `NCCCCCc1nnc(SCc2ccc(Cl)cc2Cl)o1`, the AC50 was 12.6 µM (active).
On to `CCCCCCCCCCCCCCCC(=O)NC[C@@H](COP(=O)([O-])OCC[N+](C)(C)C)OCC`, for which the AC50 is 25.1 µM (active).
On the same count and under the same terms, to `CCc1cc2c(=O)[nH]cnc2s1` belongs “inactive”; to `COc1ccc(CNC(=O)c2csc(Cc3ccc(Cl)cc3)n2)cc1`, 3.55 µM (active); to `Cc1cnc(CNc2ccnc(-c3ccccc3C(F)(F)F)n2)cn1`, “inactive”.
As to `COCC(C)n1c(C)cc(C(=O)CSc2nnc(Nc3ccccc3F)s2)c1C` (stereo unspecified), the AC50 was 1.58 µM (active).
Consider `Cc1ccc(SCCNC(=S)Nc2ccc(C)c(C)c2)cc1`, for which the AC50 is 6.31 µM (active).
In the case of `O=c1c2ccccc2nc2n1C(CSCc1cccc(C(F)(F)F)c1)CS2` (stereo unspecified), the AC50 was 4.47 µM (active).
Turning to `O=c1c(-c2ccccc2)nc2cnc(N3CCNCC3)nc2n1Cc1ccc(F)cc1`, the concentration at half-maximal activity (AC50) was 3.16 µM (active).
Take `O=C(O)CCCc1ccc2ccccc2c1`: the activity, negative = inhibition was -5.59% [at 11.4 µM] (inactive).
In the case of `S=c1[nH]nc(C2CCCCC2)n1/N=C/c1cccs1`, the AC50 is 12.6 µM (active).
For `O=c1c(-c2cccs2)nc2cnc(N3CCNCC3)nc2n1-c1ccccc1`, the AC50 was 25.1 µM (active).
Still for that read-out and setting: under `CCOc1cc2[nH]c(=S)n(CCCC(=O)NCc3ccco3)c(=O)c2cc1OCC` stands 3.98 µM (active); under `COc1cc(/C=C(\C#N)c2nc3c(s2)CC(C)CC3)ccc1O` (stereo unspecified), 25.1 µM (active).
As for `CCC1NC(=S)N(C2CCCCC2)C1=O` (stereo unspecified), the AC50 entry was “inactive”.
`c1cncc(CNc2nc(-c3ccoc3)nc3ccccc23)c1`: the AC50 was 7.94 µM (active).
Turning to `O=C1C2C3C=CC(C3)C2C(=O)N1c1ncn[nH]1` (stereo unspecified), the AC50 result was “inactive”.
On the same count and under the same terms, to `Cc1cc(SC(C)C(=O)Nc2c(C)n(C)n(-c3ccccc3)c2=O)nc2ccccc12` (stereo unspecified) belongs 12.6 µM (active); to `N[C@@H](Cc1ccc(O)c(O)c1)C(=O)O`, “inactive”.
Consider `C[C@@H]1O[C@H](O[C@@H]2[C@@H](Oc3cc(O)c4c(c3)O[C@H](c3ccc(O)cc3)CC4=O)O[C@@H](CO)[C@@H](O)[C@H]2O)[C@@H](O)[C@H](O)[C@@H]1O`, for which the activity, negative = inhibition was -18.6% [at 25.6 µM] (inactive).
`Cc1cnc(CNc2cc(-c3ccccc3CN(C)C)ncn2)cn1`: the AC50 result is “inactive”.
On the same count and under the same terms, under `O=C(NCc1ccccc1Cl)C1CCN(S(=O)(=O)N2CCC3(CC2)OCCO3)CC1` stands 14.1 µM (active); under `O=C(Nc1cccc(F)c1)N1CCC2(CC1)CCN(C(=O)c1cnccn1)CC2`, “inactive”.
In the case of `COc1cccc(-c2ccc3ncnc(Nc4ccccc4)c3c2)c1`, the AC50 was 10 µM (active).
With `CC[C@H](CN(C)C)C(=O)c1ccco1`, the activity, negative = inhibition is -7.24% [at 11.4 µM] (inactive).
On to `CSC1(SC2=NCCN2)SC2(NCCN2)S1`, for which the AC50 was 1.26 µM (active).
With `COc1ccccc1CN1CCC2(CC1)CCN(C(=O)c1ccco1)CC2`, the AC50 result is “inactive”.
Regarding `Cc1cccc(CNc2nc(-c3ccc4c(c3)OCO4)nc3ccccc23)c1`, the AC50 is 0.398 µM (active).
Take `O=C(O)c1ccccc1-c1ccccc1C(=O)Nc1ccc2c(c1)Cc1ccccc1-2`: the activity, negative = inhibition was -22.9% [at 11.4 µM] (inactive).
With `O=C(Nc1nc(-c2ccccc2)cs1)c1cccc([N+](=O)[O-])c1`, the AC50 is 10 µM (active).
In the case of `COc1ccc(N(CC(=O)NN=C2CCCC2)S(=O)(=O)c2ccccc2)cc1`, the AC50 is 2.82 µM (active).
Regarding `c1ccc2nc(-c3ccncc3)ccc2c1`, the AC50 is 2.82 µM (active).
On to `C=CCn1c(=O)c(C(=O)NCCN(CC)CC)c(O)c2ccccc21`, for which the AC50 entry is “inactive”.
`CN(C)CCC=C1c2ccccc2C=Cc2ccccc21`: the AC50 entry is “inactive”.
In the case of `O=C(OCC#CCSc1nnc(-c2cccc3ccccc23)o1)c1ccco1`, the AC50 is 7.94 µM (active).
On to `CC(C)(C)OC(=O)COc1cc(OCC(=O)OC(C)(C)C)c2c(=O)cc(-c3ccccc3)oc2c1`, for which the AC50 result is “inactive”.
For the compound `COC(=O)N1CCC2(CCCN(Cc3cc(C(F)(F)F)cc(C(F)(F)F)c3)C2)CC1`, the AC50 entry was “inactive”.
For the compound `Cc1cccc(C)c1NC(=O)[C@H](C)N`, the AC50 entry is “inactive”.
As to `Cc1cc(C(C)(C)C)cc(CNC2CCCCC2)c1O`, the activity, negative = inhibition is -20.7% [at 11.4 µM] (inactive).
Turning to `COC(=O)c1cc(/C=C/c2ccccc2)on1`, the activity, negative = inhibition was -3.05% [at 2.29 µM] (inactive).
With `O=C(CN1CCN(S(=O)(=O)c2ccc(F)cc2)CC1)Nc1ccc(Cl)c(C(F)(F)F)c1`, the AC50 is 5.01 µM (active).
On to `COc1cc2c(CCNC(C)=O)c[nH]c2cc1Cl`, for which the AC50 was 15.8 µM (active).
With `CC(C)(C)COS(=O)OCC(C)(C)C`, the activity, negative = inhibition is -4.89% [at 11.4 µM] (inactive).
As for `Cc1ccccc1-c1cncnc1NCc1ccccc1`, the AC50 was 0.316 µM (active).
As to `CCCn1c(=O)c2[nH]c(C3CCCC3)nc2n(CCC)c1=O`, the AC50 result is “inactive”.
`N#Cc1ccc(-c2ccc(F)cc2)nc1Oc1ccc(Cl)c(Cl)c1`: the AC50 result is “inactive”.
Take `COCCNc1ccnc(-c2cccc(NS(C)(=O)=O)c2)n1`: the AC50 is 25.1 µM (active).
The same measure, in the same setting: to `O=[N+]([O-])c1ccc(N2CCCC2)cc1N1CCCC1` belongs “inactive”.
As to `CCN1CCN(CCCNC(=O)C(NC(=O)C2CCC(C)CC2)C(C)C)CC1` (stereo unspecified), the AC50 result is “inactive”.
For `Clc1ccc(CSCCc2ccncc2)cc1Cl`, the AC50 is 1 µM (active).
For `COc1ccccc1CNc1ncncc1-c1cccc(NS(C)(=O)=O)c1`, the AC50 is 0.251 µM (active).
With `Cc1ccc(C)c(NC(=O)c2ncn[nH]2)c1`, the AC50 is 14.1 µM (active).
Consider `C=C1CC[C@H](O)C/C1=C/C=C1\CCC[C@]2(C)[C@H]1CC[C@H]2[C@@H](C)/C=C\[C@@H](C)C(C)C`, for which the AC50 entry is “inactive”.
